Data published in PubChem BioAssay AID1159580 (chemical genetic matrix, 2015).
Among all 5,500 compounds or so, about 2,000 (36%) were called active. Another 18% or so got no clear call; they are omitted. No stated cut-off is given here; in the data, active means normalized growth mostly below about 0.91 (no sharp cut-off); inconclusive means no clear call, values can overlap the other calls; inactive means mostly above about 0.92. The list shows a part of the results.

Experiment: chemical genetic growth profiling, strain panel (AID 1159580);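 further: tested at 20 µM; growth read once vehicle control cultures reached saturation at 30 °C; 1 = growth at the plate median or of vehicle wells; lower values mean less growth of the strain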
Details: growth OD

Measured: normalized growth

C/C=C/c1ccc2c(c1)OCO2
inactive: S. cerevisiae deletion strains, locus YJR075W, strain HOC1, hits give low values 1.01 | S. cerevisiae deletion strains, locus YKL009W, strain mrt4, hits give low values 1.02 | S. cerevisiae deletion strains, locus YKL068W, hits give low values 1 | S. cerevisiae deletion strains, locus YKL085W, strain MDH1 (second series), hits give low values 1.01 | S. cerevisiae deletion strains, locus YKL085W, strain MDH1, hits give low values 1.01 | S. cerevisiae deletion strains, locus YKL160W, strain elf1, hits give low values 1 | S. cerevisiae deletion strains, locus YKL190W, strain CNB1, hits give low values 1.01 | S. cerevisiae deletion strains, locus YKR001C, strain vps1, hits give low values 1.05 | S. cerevisiae deletion strains, locus YKR026C, strain gcn3, hits give low values 0.997 | S. cerevisiae deletion strains, locus YKR091W, strain srl3, hits give low values 1.01 | S. cerevisiae deletion strains, locus YLL001W, strain dnm1, hits give low values 1.01 | S. cerevisiae deletion strains, locus YLL026W, hits give low values 1.02 | S. cerevisiae deletion strains, locus YLL041C, strain sdh2, hits give low values 1.02 | S. cerevisiae deletion strains, locus YLR027C, strain aat2, hits give low values 1.02 | S. cerevisiae deletion strains, locus YLR039C, strain RIC1, hits give low values 1.07 | S. cerevisiae deletion strains, locus YLR058C, strain SHM2, hits give low values 1.01 | S. cerevisiae deletion strains, locus YLR102C, strain apc9, hits give low values 1.01 | S. cerevisiae deletion strains, locus YLR113W, strain HOG1, hits give low values 0.976 | S. cerevisiae deletion strains, locus YLR221C, strain rsa3, hits give low values 0.994 | S. cerevisiae deletion strains, locus YLR258W, strain gsy2, hits give low values 1.02 | S. cerevisiae deletion strains, locus YLR262C, strain YPT6 (second series), hits give low values 1 | S. cerevisiae deletion strains, locus YLR262C, strain YPT6, hits give low values 1.05 | S. cerevisiae deletion strains, locus YLR268W, strain sec22, hits give low values 1.04 | S. cerevisiae deletion strains, locus YLR320W, strain mms22, hits give low values 1.01 | S. cerevisiae deletion strains, locus YLR330W, strain CHS5, hits give low values 1.02 | S. cerevisiae deletion strains, locus YLR342W, strain FKS1 (second series), hits give low values 1.03 | S. cerevisiae deletion strains, locus YLR342W, strain FKS1, hits give low values 1.02 | S. cerevisiae deletion strains, locus YLR357W, strain rsc2, hits give low values 1.03 | S. cerevisiae deletion strains, locus YLR370C, strain arc18, hits give low values 1.02 | S. cerevisiae deletion strains, locus YLR371W, strain rom2, hits give low values 1.01 | S. cerevisiae deletion strains, locus YLR384C, strain iki3, hits give low values 1.03 | S. cerevisiae deletion strains, locus YLR418C, strain cdc73, hits give low values 1 | S. cerevisiae deletion strains, locus YML016C, strain PPZ1, hits give low values 1.01 | S. cerevisiae deletion strains, locus YML032C, strain rad52, hits give low values 0.996 | S. cerevisiae deletion strains, locus YML120C, strain ndi1, hits give low values 1.03 | S. cerevisiae deletion strains, locus YML124C, strain tub3, hits give low values 1 | S. cerevisiae deletion strains, locus YMR058W, strain fet3, hits give low values 1.02 | S. cerevisiae deletion strains, locus YMR078C, strain ctf18, hits give low values 1.01 | S. cerevisiae deletion strains, locus YMR125W, strain sto1, hits give low values 1.03 | S. cerevisiae deletion strains, locus YMR129W, hits give low values 1.02 | S. cerevisiae deletion strains, locus YMR205C, strain PFK2, hits give low values 1.02 | S. cerevisiae deletion strains, locus YMR223W, strain ubp8, hits give low values 0.99 | S. cerevisiae deletion strains, locus YMR231W, strain pep5, hits give low values 1.02 | S. cerevisiae deletion strains, locus YMR263W, strain SAP30, hits give low values 1.01 | S. cerevisiae deletion strains, locus YMR307W, strain GAS1, hits give low values 0.986 | S. cerevisiae deletion strains, locus YNL067W, strain RPL9B, hits give low values 1.01 | S. cerevisiae deletion strains, locus YNL071W, strain lat1, hits give low values 1.02 | S. cerevisiae deletion strains, locus YNL153C, strain GIM3, hits give low values 1.03 | S. cerevisiae deletion strains, locus YNL183C, strain NPR1, hits give low values 0.948 | S. cerevisiae deletion strains, locus YNL209W, strain ssb2, hits give low values 1.02 | S. cerevisiae deletion strains, locus YNL233W, strain BNI4, hits give low values 1.02 | S. cerevisiae deletion strains, locus YNL248C, strain rpa49, hits give low values 0.998 | S. cerevisiae deletion strains, locus YNL250W, strain rad50, hits give low values 1.01 | S. cerevisiae deletion strains, locus YNL271C, strain bni1, hits give low values 1.01 | S. cerevisiae deletion strains, locus YNL298W, strain CLA4, hits give low values 1.01 | S. cerevisiae deletion strains, locus YNL307C, strain MCK1, hits give low values 1.02 | S. cerevisiae deletion strains, locus YNL322C, strain KRE1 (second series), hits give low values 1.02 | S. cerevisiae deletion strains, locus YNL322C, strain KRE1, hits give low values 1.01 | S. cerevisiae deletion strains, locus YNR049C, strain mso1, hits give low values 1.02 | S. cerevisiae deletion strains, locus YNR052C, strain pop2, hits give low values 0.996 | S. cerevisiae deletion strains, locus YOL006C, strain TOP1, hits give low values 1.16 | S. cerevisiae deletion strains, locus YOL012C, strain htz1 1.12 | S. cerevisiae deletion strains, locus YOL147C, strain pex11, hits give low values 1 | S. cerevisiae deletion strains, locus YOR001W, strain rrp6, hits give low values 1.01 | S. cerevisiae deletion strains, locus YOR061W, strain CKA2, hits give low values 1.01 | S. cerevisiae deletion strains, locus YOR069W, strain VPS5, hits give low values 1.01 | S. cerevisiae deletion strains, locus YOR070C, strain gyp1, hits give low values 1.02 | S. cerevisiae deletion strains, locus YOR080W, strain dia2, hits give low values 1.03 | S. cerevisiae deletion strains, locus YOR083W, strain WHI5, hits give low values 0.993 | S. cerevisiae deletion strains, locus YOR106W, strain vam3, hits give low values 1.01 | S. cerevisiae deletion strains, locus YOR136W, strain idh2, hits give low values 0.999 | S. cerevisiae deletion strains, locus YOR144C, strain elg1, hits give low values 0.998 | S. cerevisiae deletion strains, locus YOR184W, strain ser1, hits give low values 0.994 | S. cerevisiae deletion strains, locus YOR231W, strain MKK1, hits give low values 0.959 | S. cerevisiae deletion strains, locus YOR265W, strain rbl2, hits give low values 1.02 | S. cerevisiae deletion strains, locus YOR270C, strain vph1, hits give low values 1.03 | S. cerevisiae deletion strains, locus YOR290C, strain snf2, hits give low values 0.999 | S. cerevisiae deletion strains, locus YOR316C, strain cot1, hits give low values 1.01 | S. cerevisiae deletion strains, locus YPL051W, strain arl3, hits give low values 1.01 | S. cerevisiae deletion strains, locus YPL055C, strain LGE1, hits give low values 1.03 | S. cerevisiae deletion strains, locus YPL078C, strain atp4, hits give low values 1.01 | S. cerevisiae deletion strains, locus YPL106C, strain sse1, hits give low values 1 | S. cerevisiae deletion strains, locus YPL240C, strain hsp82, hits give low values 1.02 | S. cerevisiae deletion strains, locus YPL241C, strain CIN2, hits give low values 1.01 | S. cerevisiae deletion strains, locus YPL256C, strain CLN2, hits give low values 0.962 | S. cerevisiae deletion strains, locus YPR119W, strain clb2, hits give low values 1.01 | S. cerevisiae deletion strains, locus YPR141C, strain kar3, hits give low values 1.01 | S. cerevisiae deletion strains, locus YPR163C, strain tif3, hits give low values 1 | S. cerevisiae deletion strains, locus YPR167C, strain met16, hits give low values 1.02 | S. cerevisiae deletion strains, strain wtn01, hits give low values 1.06 | S. cerevisiae strains, strain wild type, hits give low values 1.01
